Experimental data reported in the supplement of paper PMC6555819.

Legend:
Assay in all cases: PBM binding z-score (relative to random genomic background probes); higher = stronger binding; sequences stand for … in GC…GCGATTGACAGCGTAGAATGAAGG
[1] = system: PPARg:RXRa DBDmut IVT, anti-RXR (DBD mutation: RXRa K156A/R161A, NR concentration 270 nM, RXRa partner concentration 90 nM)
Summary of the method: (§1)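 Custom Agilent 4×180K protein-binding microarrays carried double-stranded probes. Their 34-nt variable regions held direct-repeat seeds, single-nucleotide variants, half-site ablations and random human genomic background sequences. Arrays were incubated 1 h with ligand-free nuclear receptor dimers in PBS pH 7.4, 2% milk, 0.02% Triton X-100, 1 mM DTT, 0.2 mg/mL BSA and 0.4 mg/ml salmon testes DNA. Antibodies against each partner (one per run) detected binding, and scanned fluorescence was regression-normalized. Binding z-scores use random background probes as reference.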

[2] = system: PPARg:RXRa IVT, anti-PPARg (NR concentration 270 nM, RXRa partner concentration 90 nM)
Summary of the method: as §1

[3] = system: PPARg DBDmut:RXRa IVT, anti-PPARg (DBD mutation: PPARg1 K132A/R137A, NR concentration 270 nM, RXRa partner concentration 90 nM)
Summary of the method: as §1

[4] = system: PPARg DBDmut IVT, anti-PPARg (DBD mutation: PPARg1 K132A/R137A, NR concentration 270 nM)
Summary of the method: as §1

[5] = system: PPARg homodimer (NR concentration 180 nM)
Summary of the method: as §1

[6] = system: PXR:RXRa (NR concentration 270 nM, RXRa partner concentration 90 nM)
Summary of the method: as §1

[7] = system: PXR homodimer (NR concentration 270 nM)
Summary of the method: as §1

[8] = system: RARa:RXR (NR concentration 270 nM, RXRa partner concentration 90 nM)
Summary of the method: as §1

[9] = system: RARa homodimer (NR concentration 270 nM)
Summary of the method: as §1

[10] = system: RARb:RXRa (NR concentration 270 nM, RXRa partner concentration 90 nM)
Summary of the method: as §1

[11] = system: RARb homodimer (NR concentration 270 nM)
Summary of the method: as §1

[12] = system: RARg:RXRa (NR concentration 270 nM, RXRa partner concentration 90 nM)
Summary of the method: as §1

[13] = system: RARg homodimer (NR concentration 270 nM)
Summary of the method: as §1

[14] = system: RXRa DBDmut IVT, anti-RXR (DBD mutation: RXRa K156A/R161A, NR concentration 90 nM)
Summary of the method: as §1

[15] = system: RXRa homodimer (NR concentration 180 nM)
Summary of the method: as §1

[16] = system: THRa:RXRa (NR concentration 90 nM, RXRa partner concentration 90 nM)
Summary of the method: as §1

[17] = system: THRa homodimer (NR concentration 90 nM)
Summary of the method: as §1

[18] = system: VDR homodimer (NR concentration 270 nM)
Summary of the method: as §1

[19] = system: VDR:RXRa (NR concentration 270 nM, RXRa partner concentration 90 nM)
Summary of the method: as §1

Sequence | PBM binding z-score [1] | PBM binding z-score [2] | PBM binding z-score [3] | PBM binding z-score [4] | PBM binding z-score [5] | PBM binding z-score [6] | PBM binding z-score [7] | PBM binding z-score [8] | PBM binding z-score [9] | PBM binding z-score [10] | PBM binding z-score [11] | PBM binding z-score [12] | PBM binding z-score [13] | PBM binding z-score [14] | PBM binding z-score [15] | PBM binding z-score [16] | PBM binding z-score [17] | PBM binding z-score [18] | PBM binding z-score [19]
AGTCAAAGTTCAGGACGAGGTAAAGTAAAGCACG | 0.127 | 1.81 | 0.318 | 0.49 | 2.36 | 2.86 | 1.28 | 2.84 | 1.52 | 4.33 | 3.05 | 4.76 | 4.51 | 3.04 | 3.22 | 3.78 | 1.51 | 2.35 | 
CCTAGTTGGGCAGGAGGTCACACACCGGATATGA | 0.343 | 2.59 | -0.448 | -0.00376 | 2.16 | 3.77 | 0.916 | 3.7 | 1.59 | 3.15 | 3.48 | 3.98 | 3.52 | -0.0255 |  | 3.14 | 1.57 | 1.37 | 3.09
CAAACTAGGTCACCGTAAGGTCAAAGTCCGCATG | 8.08 | 9.03 | 2.73 | 1.86 | 6.09 | 6.21 | 2.62 | 7.31 | 1.95 | 5.57 | 5.88 | 8.26 | 7.64 | 2.47 | 6.67 |  | 5.45 | 4.19 | 
CGTCAAAGTTCACCTAAGGTAACGTAAAGCACGC | 0.554 | 2.63 | 0.556 | 0.77 | 3.35 | 5.29 | 3.14 | 4.17 | 0.893 | 5.21 | 4.45 | 5.95 | 6.36 | 4.67 | 5.09 |  | 3.11 | 4.19 | 
CCTACTGGGCCATCAGGTGATTGATATCAACGTT | 3.79 | 4.34 | 0.38 | -0.0432 | -0.3 | -0.668 | -0.342 | -0.448 | -0.0417 | 0.0448 | -0.117 | 0.0131 | 0.41 | -0.814 | -0.272 |  | 0.389 | -0.474 | 
CCTTACGGGTCAAGGTTGTAGCACGGGTGGTACG | 0.974 | 3.06 | 0.572 | -0.462 | 1.93 | 2.61 | -0.423 | 3.82 | -0.14 | 3.86 | 3.2 | 4.54 | 4.07 | 0.452 |  | 2.38 | 0.122 | 1.18 | 3.02
CCTACTGGGCCACGAAAGGTCCTTGATTCAGTGA | 5.26 | 4.89 | -0.745 | -0.678 | -0.351 | -0.149 | -0.492 | 0.131 | -0.655 | 0.686 | 0.647 | 0.00978 | 0.301 | -0.311 |  | 0.686 | -0.289 | -0.692 | -0.615
AGTCAAAGTTCATCTAGGTAACGAAAGATATGCT | 0.744 | 4.11 | 1.97 | 1.3 | 3.18 | 5.26 | 6.53 | 4.34 | 2.16 | 5.15 | 3.88 | 5.82 | 6.19 | 4.79 |  | 3.24 | 0.383 | 5.04 | 4.81
CATACAGGGTAAGCTAGGCCAGAGTAGGGACGGC | 0.432 | 0.87 | -0.00431 | -0.34 | -0.902 | -0.7 | -0.446 | -0.142 | 0.0109 | 0.588 | 0.192 | 0.225 | 0.59 | -0.744 | 0.077 | 1.49 | -0.191 | -0.259 | 
GCTTACGGGTCAAAGGTTAAAGCATGAATAGAAT | 4.74 | 6.3 | 1.36 | 2.46 | 1.69 | 6.29 | 0.364 | 8.66 | 0.51 | 4.94 | 3.36 | 7.28 | 5.18 | 2.07 |  | 4 | -0.111 | 1.4 | 5.38
CGTCAAAGTTCAAGGTAATGTAACAGAAAGCAGC | 0.0949 | 2.03 | 0.311 | 0.686 | 2.57 | 3.95 | 2.92 | 3.38 | 1.61 | 5.14 | 4.04 | 5.25 | 6.13 | 4.23 | 4.26 | 2.88 | 0.964 | 3.14 | 
CATACAGGGACAGCTAGGCCAGAGTAGGGACGGC | -0.69 | -0.181 | -1.17 | 0.371 | -0.647 | -0.731 | -0.605 | -0.361 | 0.0521 | 0.723 | 0.286 | 0.368 | 0.718 | -0.689 |  | 0.703 | 0.148 | -0.709 | -0.582
CCTACTGGGCCAATGTCATTGATCAGTCAAAGCA | 3.94 | 2.99 | -0.0732 | -0.746 | -0.246 | -0.427 | -0.747 | -0.51 | -1.11 | 0.363 | 0.109 | 0.114 | 0.0827 | -0.907 | -0.139 | -0.112 | -0.837 | -0.862 | 
CCTTACGGGTCACGGTTATAGCACGGGTGGTACG | 3 | 4.79 | 0.0456 | -0.518 | 2.07 | 3.68 | -0.0861 | 4.84 | 0.629 | 4.37 | 3.58 | 5.47 | 5.06 | 0.501 | 6.44 | 3.28 | 0.418 | 1.26 | 
TAGCCTAGGTCATAGGGCCAGTATAGTACGCATC | 1.41 | 2.83 | 0.326 | -0.841 | 1.14 | 1.45 | -0.088 | 2.37 | -0.213 | 3.75 | 2.98 | 3.86 | 3.89 | 0.967 |  | 2.75 | 0.823 | 0.453 | 1.96
CCTACTGGGCCAAGGTCATTGACCAGTCAAAGCA | 3.82 | 4.84 | -0.707 | -1.06 | 1.94 | 3.71 | 1.37 | 3.95 | -0.225 | 3.45 | 3.43 | 3.87 | 3.66 | 0.966 | 4.1 | 3.67 | 2.29 | 2.59 | 
